D2 ag-1: D2 dopamine receptor (human) agonism. P14416. HEK293 T-REx D2 cells, calcium flux agonist mode. 0.53% of 340,000 active. activation, % at 2 µM;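 active = activation over 3 SD above normal in the single-dose calcium agonist read, cut at about 30% in these data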; note: 0% is about no effect
Target sequence (P14416 whole entry, looked up): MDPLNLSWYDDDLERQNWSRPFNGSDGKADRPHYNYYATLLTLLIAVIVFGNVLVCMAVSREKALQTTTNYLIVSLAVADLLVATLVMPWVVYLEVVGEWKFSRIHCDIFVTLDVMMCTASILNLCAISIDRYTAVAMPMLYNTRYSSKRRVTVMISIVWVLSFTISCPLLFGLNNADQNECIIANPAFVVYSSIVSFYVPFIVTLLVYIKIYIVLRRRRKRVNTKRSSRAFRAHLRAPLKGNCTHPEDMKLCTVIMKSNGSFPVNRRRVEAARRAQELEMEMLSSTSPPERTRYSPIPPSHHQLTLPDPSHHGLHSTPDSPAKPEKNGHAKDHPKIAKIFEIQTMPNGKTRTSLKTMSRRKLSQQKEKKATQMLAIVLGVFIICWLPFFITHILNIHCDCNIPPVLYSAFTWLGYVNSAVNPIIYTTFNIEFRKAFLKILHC
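Tetracycline-induced HEK293 Trex cells with D2 receptor force-coupled to calcium signaling, plated overnight at 30 C and loaded with no-wash calcium dye. Calcium flux read kinetically for 180 s after compound addition; responses flag agonists.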
D2 PAM-1: positively modulates the human D2 dopamine receptor allosterically; P14416; potentiation, % at 10 µM; 0.34% of 340,000 active; HEK293 T-REx D2, calcium flux, EC20 dopamine potentiation;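 active = potentiation over 3 SD above the plate norm, cut at about 30% in these data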; note: 0% is about no effect
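Tetracycline-induced Hek293 Trex D2 cells, force-coupled to calcium, loaded with no-wash calcium dye. Compound added with 180 s kinetic read for agonism, then EC20 dopamine and a further 180 s read for potentiation.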
D2 ag-2: activates the human D2 dopamine receptor; activation, % (no concentration beside the values); P14416; 0.084% of 360,000 active; DiscoveRx PathHunter D2 beta-arrestin, luminescence, 90 min; 100% = 57 uM dopamine signal; AID 624465; in the data active = activation above about 40%; inconclusive = between about 15% and that limit
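DiscoveRx PathHunter D2 beta-arrestin cells (2,100/well) attached overnight, then compound-stimulated 90 min at 37 C in HBSS/10 mM HEPES/0.1% Tween-20 buffer; beta-galactosidase complementation read by luminescence after 1 h at ambient temperature. Dopamine 57 uM final (EC100) as control.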
D2 PAM-2: potentiates the human D2 dopamine receptor allosterically; P14416; DiscoveRx D2 beta-arrestin cells, luminescence, 90 min; 100% = 57 uM dopamine signal; potentiation, % (no concentration beside the values); 0.23% of 360,000 active; AID 624464; in the data active = potentiation above about 50%; inconclusive = mostly about 30% to 49%
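PathHunter beta-arrestin assay in DiscoveRx D2 cells. Compounds were added with an EC20 of dopamine (50 nM final) for 90 min at 37 deg C. Luminescence was read 1 h after detection reagent, with 57 uM dopamine as the EC100 control.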
D2 antagonist: D2 dopamine receptor (human) antagonism; P14416; HEK293 TREx D2 cells, calcium flux, dopamine EC80; inhibition, % at 10 µM; 2% of 340,000 active; AID 485344; in the data active = inhibition above about 30%; inactive = below that, where a call was filed; note: 0% is about no effect
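Inhibition of EC80 dopamine-driven calcium flux, recorded kinetically, defines activity here; cells are a tetracycline-induced HEK293 T-REx line expressing force-coupled D2.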
Active calls of the source: *; ? = inconclusive; . = no result shown; ! = not active in a repeat. Most compounds without a hit are left out; they make up all but 2.4% or so of the library.

SMILES	D2 ag-1	D2 PAM-1	D2 ag-2	D2 PAM-2	D2 antagonist
Cc1cc(N2CCC(C(=O)Nc3ccc(F)cc3F)CC2)n2nc(C)c(-c3ccc(Cl)cc3)c2n1	0	5	.	.	.
O=[N+]([O-])c1ccccc1OCCNCc1ccccc1	23	-31	1	-76	78*
COC(=O)c1c(C)[nH]c(C(=O)C(C)Sc2nnc(-c3cc(OC)c(OC)c(OC)c3)o2)c1C (centres undefined)	-1	5	-1	-9	32*
O=c1cc(-c2cccs2)oc2ccc(Cl)cc12	-1	1	-3	-16	-1
CCc1noc(C)c1C(=O)NNC(=O)c1nn(CC)c(=O)c2ccccc12	-1	-1	-5	25	12
COc1cc(C(=O)NNC(=O)C2CSC3(C)CCC(=O)N23)cc(OC)c1OC (centres undefined)	-1	9	-1	-1	41*
C[N+](C)(C)CCN(Cc1ccc(Cl)cc1)c1ccccn1	0	6	-1	-4	9
O=C(c1cnc(N2CCOCC2)c2ccccc12)N1CCN(c2ccc(F)cc2)CC1	1	8	.	.	.
Cc1ccc([N+](=O)[O-])cc1NC(=O)Nc1onc(C)c1C	-2	-20	-10	-56	47*
CCCN1CNC(=S)N(c2ccc(C(=O)OCC)cc2)C1	0	-4	-3	3	-1
O=C(Oc1cccc(C(=S)N2CCOCC2)c1)c1cc([N+](=O)[O-])cc([N+](=O)[O-])c1	0	-1	41*	25	3
CCNC(=S)NC1CC2CCCC(C1)N2Cc1ccco1 (centres undefined)	0	-19	2	-25	6
S=C1NC2(CCCCC2)Cc2ccccc21	-1	-6	-2	-6	32*
CCOC(=O)N1CCC(N2CCCC(C(=O)c3cccc(OC(C)C)c3)C2)CC1 (centres undefined)	-2	12	-1	-5	18
CC(OC(=O)c1cccs1)C(=O)NCc1cccs1 (centres undefined)	0	2	2	1	-8
O=C(O)c1cccc(CN2C(=O)S/C(=C/c3cccc([N+](=O)[O-])c3)C2=O)c1	0	4	-1	2	34*
CCN1CCN(Cc2cccc(Oc3ccc(Cl)cc3)c2)CC1	1	5	-2	-29	14
COc1ccc(CCNC(=O)CN2C(=O)c3ccccc3S2(=O)=O)cc1	0	2	-1	-5	34*
O=C(c1c[nH]c2ccccc12)N1CCOCC1	2	8	-6	-8	-10
CN(CCNC(=O)c1ccc(/C=N/O)nc1)Cc1ccccc1	1	-26	-6	-36	61*
Cn1nnc2c(NCc3ccc(Cl)cc3)ncnc21	1	-2	.	.	.
Cc1ccc(S(=O)(=O)N2CCN(C(=O)COC(=O)CNC(=O)c3ccccc3)CC2)c(C)c1	0	2	-3	-1	33*
COc1ccccc1/C=C\C(=O)NCC(=O)N/N=C/c1ccc(O)cc1O	-2	-21	-2	-11	77*
Cc1ccc(NC(=O)N2CCC(C(=O)NCc3ccccc3)CC2)cc1	0	-7	-2	-12	39*
C/C(=N\OCc1ccc(C#N)cc1)c1ccccc1	0	11	1	-3	-5
SMILES	D2 ag-1	D2 PAM-1	D2 ag-2	D2 PAM-2	D2 antagonist
CCCCCN1C(=O)/C(=C/c2c(N3CCc4ccccc4C3)nc3ccccn3c2=O)SC1=S	.	.	-4	-8	.
Cc1cc(O)c(C(=O)c2cnc3c(c2)COc2ccccc2-3)cc1Cl	0	-3	.	.	.
CN(c1ccccc1)S(=O)(=O)c1ccc(C(=O)NCc2ccccc2CN2CCCC2)cc1	0	-20	-2	-37	0
O=[N+]([O-])c1cc(-c2nc3nc4ccccc4nc3n2CCc2ccccc2)cc([N+](=O)[O-])c1	0	2	14	11	67*
OC(COc1ccc2cc(Br)ccc2c1)CN1CCN(c2ccccn2)CC1 (centres undefined)	-2	26	41*	?	-4
COc1cc2c(cc1OC)n(Cc1cccc(C(F)(F)F)c1)c(=O)n1nc(-c3ccccc3)nc21	-1	9	.	.	.
CC(=O)C1=NOC(CNC(=O)c2c(-c3ccccc3Cl)noc2C)C1 (centres undefined)	0	32*	7	-2	-6
N#CC1(NC(=O)COC(=O)c2nc(Cl)c(Cl)c(N)c2Cl)CCCCC1	31*	-15	6	-8	-5
